# Some compounds were tested as several samples or in several runs, with calls that do not always agree. Calls of active or inactive are those of the source. The calls were made as follows: active = hit-call score of the fitted dose curve at least 0.9, where 1 is the maximum; inactive = score below 0.9.
# Tests used:
# Conditions in all cases: mRNA level, 48 h; actives raise or lower the signal
# [1] = read-out: Bcl-2 (BID) gene, BID (gene 637); experiment: LTEA_HepaRG_BID: Life Technologies and Expression Analysis (LTEA) Assay for Bcl-2 (BID) gene using HepaRG (AID 2283476)
# In short: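 Cells are plated, cultured 48 h, switched to serum-free induction medium, then dosed 48 h (100 uM top, half-log steps, 0.5% DMSO). RNA is isolated and BID expression read by qRT-PCR.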
# Caspase-3 (Homo sapiens) = Caspase-3 (Homo sapiens) (UniProt P42574); experiment: LTEA_HepaRG_CASP3: Life Technologies and Expression Analysis (LTEA) Assay for cysteine-aspartic acid protease (CASP3) using HepaRG (AID 2283477)
# Caspase-3 (Homo sapiens), sequence (P42574 whole entry, looked up): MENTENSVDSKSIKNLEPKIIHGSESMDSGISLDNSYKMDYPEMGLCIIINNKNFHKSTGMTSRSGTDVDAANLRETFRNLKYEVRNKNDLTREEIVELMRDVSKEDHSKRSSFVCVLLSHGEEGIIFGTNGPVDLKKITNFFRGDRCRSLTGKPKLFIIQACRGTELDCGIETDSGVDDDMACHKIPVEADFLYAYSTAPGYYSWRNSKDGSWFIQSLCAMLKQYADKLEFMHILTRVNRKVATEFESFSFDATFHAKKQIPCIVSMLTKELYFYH
# In short: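 HepaRG, 48 h exposure, 8 conc. (top 100 uM, half-log steps, duplicate), 0.5% DMSO vehicle; qRT-PCR of CASP3 transcript, housekeeping-normalised (ACTB/GAPDH/POLR2A); bidirectional curve fit vs DMSO baseline.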
# [2] = read-out: Cytochrome P450 (CYP24A1), CYP24A1 (gene 1591); experiment: LTEA_HepaRG_CYP24A1: Life Technologies and Expression Analysis (LTEA) Assay for Cytochrome P450 (CYP24A1) using HepaRG (AID 2283478)
# In short: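 qRT-PCR read-out: CYP24A1 transcript levels normalized to three housekeeping genes, bidirectional curve fits against 0.5% DMSO baseline. Human HepaRG cells treated 48 h with chemicals at eight concentrations from 100 uM in half-log steps.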
# [3] = read-out: cysteine-aspartic acid protease (CASP8), CASP8 (gene 841); experiment: LTEA_HepaRG_CASP8: Life Technologies and Expression Analysis (LTEA) Assay for cysteine-aspartic acid protease (CASP8) using HepaRG (AID 2283480)
# In short: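 CASP8 transcript measured by TaqMan qRT-PCR with ACTB/GAPDH/POLR2A normalization, after 48 h chemical exposure of HepaRG cells in serum-free induction medium. Eight concentrations, top 100 uM, half-log steps, 0.5% DMSO vehicle; fits in both directions versus DMSO.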
# [4] = read-out: Cytochrome P450 (CYP2B6), CYP2B6 (gene 1555); experiment: LTEA_HepaRG_CYP2B6: Life Technologies and Expression Analysis (LTEA) Assay for Cytochrome P450 (CYP2B6) using HepaRG (AID 2283481)
# In short: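 Read-out is CYP2B6 mRNA by TaqMan qRT-PCR, normalized to three housekeeping genes and fitted bidirectionally against 0.5% DMSO baseline. Human HepaRG cells received test chemicals for 48 h, top concentration 100 uM, half-log dilutions.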
# [5] = read-out: Cytochrome P450 2C19 (Homo sapiens) (UniProt P33261); experiment: LTEA_HepaRG_CYP2C19: Life Technologies and Expression Analysis (LTEA) Assay for CYP2C19 using HepaRG (AID 2283482)
# In short: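 HepaRG, 48 h chemical exposure, 8-pt half-log series from 100 uM in 0.5% DMSO, duplicates. Readout: CYP2C19 mRNA by TaqMan qRT-PCR, housekeeping-normalized. Bidirectional fit vs DMSO baseline; phenobarbital 1mM as induction control.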
# CYP2C8 (gene 1558) = experiment: LTEA_HepaRG_CYP2C8: Life Technologies and Expression Analysis (LTEA) Assay for CYP2C8 using HepaRG (AID 2283483)
# In short: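 CYP2C8 expression measured by TaqMan qRT-PCR and normalized to three housekeeping genes. HepaRG cultures were treated for 48 h with an eight-point half-log series topping at 100 uM, vehicle 0.5% DMSO, duplicates; fitted both directions against DMSO.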
# CYP2C9 (gene 1559) = experiment: LTEA_HepaRG_CYP2C9: Life Technologies and Expression Analysis (LTEA) Assay for CYP2C9 using HepaRG (AID 2283484)
# In short: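 CYP2C9 transcript level, quantified by TaqMan qRT-PCR against three housekeeping genes, was fitted bidirectionally relative to 0.5% DMSO. HepaRG cultures were treated 48 h, in duplicate, at eight half-log concentrations topping at 100 uM.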
# CYP2E1 (gene 1571) = experiment: LTEA_HepaRG_CYP2E1: Life Technologies and Expression Analysis (LTEA) Assay for CYP2E1 using HepaRG (AID 2283485)
# In short: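 Readout is qRT-PCR of CYP2E1 mRNA, normalized to three housekeeping genes and fitted bidirectionally against 0.5% DMSO. HepaRG cells were dosed 48 h at eight concentrations, highest 100 uM with half-log dilutions.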
# Cytochrome P450 2C19 (Homo sapiens), sequence (P33261 whole entry, looked up): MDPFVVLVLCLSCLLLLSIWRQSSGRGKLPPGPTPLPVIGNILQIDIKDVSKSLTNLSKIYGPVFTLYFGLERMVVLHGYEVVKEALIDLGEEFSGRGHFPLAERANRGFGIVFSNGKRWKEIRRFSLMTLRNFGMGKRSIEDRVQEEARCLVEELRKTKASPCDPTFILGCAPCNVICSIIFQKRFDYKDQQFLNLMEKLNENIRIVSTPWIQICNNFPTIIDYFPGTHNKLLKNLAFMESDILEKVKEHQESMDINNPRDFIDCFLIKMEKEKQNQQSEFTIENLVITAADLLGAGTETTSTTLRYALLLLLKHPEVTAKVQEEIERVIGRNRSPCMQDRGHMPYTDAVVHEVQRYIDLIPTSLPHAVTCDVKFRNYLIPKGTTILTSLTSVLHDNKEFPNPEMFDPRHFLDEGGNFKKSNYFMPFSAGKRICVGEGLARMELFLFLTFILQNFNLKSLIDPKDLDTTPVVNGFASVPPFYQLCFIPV
Compound,outcome [1],outcome (Caspase-3 (Homo sapiens)),outcome [2],outcome [3],outcome [4],outcome [5],outcome (CYP2C8 (gene 1558)),outcome (CYP2C9 (gene 1559)),AC50 (CYP2E1 (gene 1571)),AC50 [4],outcome (CYP2E1 (gene 1571)),AC50 (Caspase-3 (Homo sapiens)),AC50 [3],AC50 [5],AC50 (CYP2C8 (gene 1558)),AC50 (CYP2C9 (gene 1559)),AC50 [1],AC50 [2]
CS/C(C)=N/OC(=O)N(C)SN(C)C(=O)O/N=C(\C)SC,inactive,inactive,inactive,inactive,inactive,inactive,inactive,inactive,9.92 µM (active),,,,,,,,,
CNC(=O)ON=CC(C)(C)SC,inactive,inactive,inactive,inactive,,inactive,inactive,inactive,,50 µM (active),inactive,,,,,,,
N#Cc1cc(Br)c(O)c(Br)c1,inactive,,inactive,,,,,,17.1 µM (active),9.97 µM (active),,7.76 µM (active),23.6 µM (active),13.9 µM (active),25.3 µM (active),14.4 µM (active),,
CCCCNC(=O)OCC#CI,inactive,inactive,inactive,inactive,,,,,,30.6 µM (active),inactive,,,50 µM (active),50 µM (active),21.5 µM (active),,
COc1nc(NC(C)C)nc(NC(C)C)n1,inactive,inactive,inactive,inactive,,,inactive,inactive,37 µM (active),6.01 µM (active),,,,9.99 µM (active),,,,
CC(C)C1(C)N=C(c2nc3ccccc3cc2C(=O)O)NC1=O (stereo not given),inactive,inactive,inactive,inactive,,,inactive,inactive,,6.39 µM (active),inactive,,,14.1 µM (active),,,,
CCON=C(CC)C1=C(O)CC(c2c(C)cc(C)cc2C)CC1=O (stereo not given),inactive,inactive,inactive,inactive,,,,inactive,43.6 µM (active),29.5 µM (active),,,,23.5 µM (active),50 µM (active),,,
O=C(O)c1nc(Cl)ccc1Cl,inactive,inactive,inactive,inactive,inactive,inactive,inactive,inactive,17.6 µM (active),,inactive,,,,,,,
CCCCC(CC)COC(=O)c1ccccc1C(=O)OCC(CC)CCCC (stereo not given),inactive,inactive,inactive,inactive,,inactive,inactive,inactive,,19 µM (active),inactive,,,,,,,
Fc1ccc(Oc2ccnc3cc(Cl)cc(Cl)c23)cc1,inactive,inactive,inactive,inactive,,inactive,,,77.7 µM (active),11.9 µM (active),,,,,86.6 µM (active),86.8 µM (active),,
CC(C)(C)c1ccc(CSc2cnn(C(C)(C)C)c(=O)c2Cl)cc1,inactive,inactive,inactive,,,,,,1.48 µM (active),1.54 µM (active),,,12.8 µM (active),28 µM (active),22.5 µM (active),13.4 µM (active),,
CCNc1nc(Cl)nc(NC(C)C)n1,inactive,inactive,inactive,inactive,,,,inactive,16.6 µM (active),2.34 µM (active),,,,15.2 µM (active),31.5 µM (active),,,
N#CC(CCc1ccc(Cl)cc1)(Cn1cncn1)c1ccccc1 (stereo not given),inactive,inactive,inactive,inactive,,,,,27.3 µM (active),50 µM (active),,,,76.1 µM (active),73.7 µM (active),59.8 µM (active),,
CC(Oc1ccc(Cl)cc1Cl)C(=O)O (stereo not given),inactive,inactive,inactive,inactive,inactive,inactive,inactive,inactive,,,inactive,,,,,,,
OC(c1ccc(Cl)cc1)(c1cncnc1)c1ccccc1Cl (stereo not given),inactive,inactive,inactive,,,,,,46.7 µM (active),91.3 µM (active),,,50 µM (active),89.6 µM (active),83.6 µM (active),83.7 µM (active),,
CCOP(=S)(OCC)SCn1c(=O)oc2cc(Cl)ccc21,inactive,inactive,inactive,inactive,,inactive,inactive,inactive,,17.7 µM (active),inactive,,,,,,,
CCCCOC(=O)c1ccccc1C(=O)OCCCC,inactive,inactive,inactive,inactive,inactive,inactive,inactive,inactive,,,inactive,,,,,,,
COC(=O)c1ccccc1C(=O)OC,inactive,inactive,inactive,inactive,inactive,inactive,inactive,inactive,,,inactive,,,,,,,
CON(C)C(=O)Nc1ccc(Cl)c(Cl)c1,inactive,inactive,inactive,inactive,,,inactive,inactive,77.6 µM (active),24 µM (active),,,,65.1 µM (active),,,,
CC1COC(Cn2cncn2)(c2ccc(Oc3ccc(Cl)cc3)cc2Cl)O1 (stereo not given),,inactive,,inactive,,,,,8.67 µM (active),9.66 µM (active),,,,27.1 µM (active),9.46 µM (active),15.7 µM (active),12 µM (active),50 µM (active)
CN(C)C(=S)SSC(=S)N(C)C,inactive,inactive,inactive,inactive,,inactive,inactive,inactive,,50 µM (active),inactive,,,,,,,
CCCCNC(=O)n1c(NC(=O)OC)nc2ccccc21,inactive,inactive,inactive,inactive,inactive,inactive,inactive,inactive,,,inactive,,,,,,,
O=C(O)COc1nc(Cl)c(Cl)cc1Cl,inactive,inactive,inactive,inactive,,,inactive,inactive,,51 µM (active),inactive,,,51 µM (active),,,,
CCCC1COC(Cn2cncn2)(c2ccc(Cl)cc2Cl)O1 (stereo not given),inactive,inactive,inactive,inactive,,,,,13.5 µM (active),30.9 µM (active),,,,74.5 µM (active),36.4 µM (active),34.8 µM (active),,
COc1ccc(C(c2ccc(OC)cc2)C(Cl)(Cl)Cl)cc1,inactive,inactive,inactive,inactive,,,inactive,inactive,66 µM (active),12.4 µM (active),,,,12.7 µM (active),,,,
COC(=O)N(OC)c1ccccc1COc1ccn(-c2ccc(Cl)cc2)n1,,,inactive,,,,,,34.1 µM (active),78.1 µM (active),,79.5 µM (active),80.1 µM (active),77.8 µM (active),77.9 µM (active),74.7 µM (active),75.3 µM (active),
